Data on 39 compounds can be found in PubChem BioAssay (EPA / NIEHS).

Test [1] is described as follows: CCTE_Shafer_MEA_acute_spike_number: CCTE's Neural Acute Assay for Total Number of Spikes, Shafer Lab (AID 2284008).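 As to AC50: curve fitted for decrease in spike count so AC50 reflects inhibitors.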 Put shortly:
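Using an adaptive detector set to 8x rms noise, spikes were counted in 40-min windows before and after compound addition (0.03-40 uM) to rat cortical networks at 37 C; the well-level change from baseline was analysed relative to DMSO.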

Test [2] is described as follows: CCTE_Shafer_MEA_acute_firing_rate_mean: CCTE's Neural Acute Assay for Mean Firing Rate, Shafer Lab (AID 2284009).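 Also: analyzed for loss of signal so actives lower firing rate relative to DMSO.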 The procedure, abridged:
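Primary rat cortical neurons on 16-electrode MEA wells were exposed on DIV 13 or 15 to compound (0.03-40 uM). Spike counts per recording time, averaged over electrodes, were compared between 40-min baseline and 40-min post-exposure recordings as percent change.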

The nature of test [3]: CCTE_Harrill_HTTr_Viability_MCF7: CCTE's 6-hour Cell Viability Assessment for the High-Throughput Transcriptomics (HTTr) Platform, in MCF-7 cells cultured in DMEM + 10% fetal bovine serum, Harrill Lab (AID 2284010). The procedure, abridged:
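PI exclusion, high-content imaging; 8-pt dilution series, 6 h exposure; bidirectional fit vs DMSO (neg. ctrl/baseline); gain of signal = loss of membrane integrity.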

The nature of test [4]: CCTE_Harrill_HTTr_Apoptosis_MCF7: CCTE's 6-hour Apoptosis Assessment for the High-Throughput Transcriptomics (HTTr) Platform, in MCF-7 cells cultured in DMEM + 10% fetal bovine serum, Harrill Lab (AID 2284011). The procedure, abridged: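 Apoptosis in MCF-7 cells grown in DMEM with 10% fetal bovine serum was scored after a six hour exposure by high content imaging of caspase-3/7 activation (CellEvent Caspase 3/7 Green), with DMSO serving as negative control and baseline.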

Test [5] can be described thus: CCTE_Harrill_HTTr_CellCount_MCF7: CCTE's Cell Proliferation Assessment for the High-Throughput Transcriptomics (HTTr) Platform, Harrill Lab (AID 2284012; active = hit-call score of the fitted dose curve at least 0.9, where 1 is the maximum;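 also: count of Hoechst-stained nuclei per well by high-content imaging in MCF-7 cells; cells exposed to compound for six hours; intended direction is loss of nuclei count meaning fewer cells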). Put shortly: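 Readout: Hoechst nuclear count by high-content imaging. MCF-7, 8-point dilution series, 6 h exposure. Bidirectional fit vs DMSO baseline.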
Test [6] in a line: CCTE_Shafer_MEA_acute_burst_number: CCTE's Neural Acute Assay for Single-Electrode Bursts, Shafer Lab (AID 2284013). Put shortly: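 Primary rat cortical neurons on 16-electrode MEA wells, DIV 13 or 15, exposed to compound (0.03-40 uM; ≥3 wells); 40-min recordings at 37 C before and after treatment. Burst count expressed as percent change from baseline, DMSO as negative control.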

Test [7] is described as follows: CCTE_Simmons_MITO_basal_resp_rate: CCTE's HepG2 Seahorse XF Respirometric Screening Assay at Basal Respiratory State, Simmons Lab (AID 2284001). The settings on record: actives raise or lower the signal. Put shortly:
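Basal-phase OCR in HepG2 cells, read at 6-min intervals across a 72-min run, with test compound injected at 125 nM–100 uM final (7 points). Fitted both directions against DMSO; three biological replicates per concentration.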

Test [8] can be described thus: CCTE_Simmons_MITO_inhib_resp_rate: CCTE's HepG2 Seahorse XF Respirometric Screening Assay at Inhibited Respiratory State [full ETC block], Simmons Lab (AID 2284006). The settings on record: actives raise or lower the signal. Put shortly: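 OCR read-out in the inhibited phase following rotenone/antimycin A, after compound and FCCP injections, in HepG2 cells. Seven concentrations (125 nM to 100 uM final), three biological replicates, 6-min cycles over 72 min; DMSO baseline.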

Inconclusive results are not listed. Activity calls are given as the source filed them. The calls were made as follows, unless noted: active = hit-call score of the fitted dose curve at least 0.9, where 1 is the maximum; inactive = score below 0.9.

In the case of `ClC1=C(Cl)[C@]2(Cl)[C@@H]3[C@H]4C[C@H]([C@@H]5O[C@H]45)[C@@H]3[C@@]1(Cl)C2(Cl)Cl`, the figures for the AC50 in test [1] and in test [2] were 1.38 µM (active) and 1.4 µM (active), respectively. Also, the outcome in test [3], in test [4], in test [5] and in test [6] was inactive.
`CC#Cc1cc(C)nc(Nc2ccccc2)n1`: the AC50 is 4.07 µM (active) in test [1], 4.06 µM (active) in test [2] and 2.85 µM (active) in test [6]. Moreover, the outcome in test [3], in test [4] and in test [5] was inactive.
As for `CC(C)(O)C(=O)Nc1ccc([N+](=O)[O-])c(C(F)(F)F)c1`, the AC50 in test [7] was 40.9 µM (active). Also, the compound was called inactive in test [8] and in test [4].
As for `Clc1ccc(C(Cl)(Cl)Cl)cc1`, the outcome in test [1], in test [2], in test [3], in test [4], in test [5] and in test [6] was inactive.
As to `CCCCCCCCCC[N+](C)(C)CCCCCCCCCC`, the AC50 in test [7] was 8.58 µM (active); in test [1], 2.81 µM (active); in test [2], 2.88 µM (active). The outcome in test [8], in test [3], in test [5] and in test [6] was inactive.
In the case of `ClC(Cl)=C(c1ccc(Cl)cc1)c1ccc(Cl)cc1`, the result in test [1], in test [2], in test [3], in test [4], in test [5] and in test [6] was inactive.
Turning to `Oc1c(Cl)c(Cl)c(Cl)c(Cl)c1Cl`, the concentration at half-maximal activity (AC50) in test [7] is 0.451 µM (active). Moreover, the result in test [8], in test [4] and in test [5] was inactive.
As to `CN(C)c1nc(=O)n(C2CCCCC2)c(=O)n1C`, in test [4], the result was inactive.
Turning to `Clc1ccc(C(c2ccccc2Cl)C(Cl)(Cl)Cl)cc1` (stereo not drawn), the outcome in test [4] and in test [5] was inactive.
As for `Cc1cc(O)ccc1Cl`, the outcome in test [4] and in test [5] was inactive.
As to `COS(=O)(=O)OC`, the result in test [1], in test [2], in test [4], in test [5] and in test [6] was inactive.
`Cc1cccc([N+](=O)[O-])c1`: the outcome in test [4] was inactive.
For the compound `O=C(O)C(F)(F)C(F)(F)C(F)(F)C(F)(F)C(F)(F)F`, the compound was classed as inactive in test [1], in test [2], in test [4], in test [5] and in test [6].
`C=CC(N)=O`: the result in test [1], in test [2], in test [4], in test [5] and in test [6] was inactive.
Consider `ClC1=C(Cl)[C@]2(Cl)[C@@H]3[C@@H]4C[C@@H]([C@H]5O[C@@H]45)[C@@H]3[C@@]1(Cl)C2(Cl)Cl`, for which the AC50 in test [1] was 0.476 µM (active); in test [2] it was 0.489 µM (active); in test [6], 0.508 µM (active). Moreover, the outcome in test [4] was inactive.
For the compound `O=S(=O)(O)C(F)(F)C(F)(F)C(F)(F)C(F)(F)C(F)(F)C(F)(F)F`, the outcome in test [3], in test [4] and in test [5] was inactive.
For `CCOCCOC(C)=O`, the outcome in test [4] and in test [5] was inactive.
On to `CCCCCCCCCc1ccc(O)cc1`, for which the AC50 is 9.9 µM (active) in test [1] and 9.87 µM (active) in test [2]. In addition, the outcome in test [4], in test [5] and in test [6] was inactive.
For the compound `Cc1ccc(O)c(C)c1`, the outcome in test [4] and in test [5] was inactive.
For the compound `Nc1ccc(-c2ccc(N)cc2)cc1`, the compound was called inactive in test [1], in test [2] and in test [6].
Regarding `Cc1ccccc1O`, the outcome in test [4] and in test [5] was inactive.
Turning to `Oc1ccc(Cl)cc1Cl`, in test [4], the result was inactive.
`Sc1ccccc1`: the result in test [3], in test [4] and in test [5] was inactive.
On to `ClC1=C(Cl)[C@]2(Cl)[C@@H]3[C@@H](Cl)[C@H]4O[C@H]4[C@@H]3C1(Cl)C2(Cl)Cl`, for which the AC50 is 0.106 µM (active) in test [1], 0.107 µM (active) in test [2] and 0.054 µM (active) in test [6]. Also, the outcome in test [4] and in test [5] was inactive.
As to `O=S(=O)(O)C(F)(F)C(F)(F)C(F)(F)C(F)(F)F`, the outcome in test [3], in test [4] and in test [5] was inactive.
With `C1CC2OC2CC1C1CO1` (stereo not drawn), the result in test [3] and in test [4] was inactive.
Consider `CCCCCCOC(=O)c1ccccc1C(=O)OCCCCCC`, for which the result in test [4] and in test [5] was inactive.
On to `Cc1cc2c3c(c1)C(c1ccccc1)=N[C@@H](NC(=O)c1ccncc1)C(=O)N3CC2`, for which the outcome in test [4] and in test [5] was inactive.
Turning to `CN(C)CCO`, the outcome in test [1], in test [2], in test [3], in test [4] and in test [6] was inactive.
Regarding `Cc1cc(-c2ccc(N)c(C)c2)ccc1N`, the result in test [4] and in test [5] was inactive.
Regarding `Clc1ccc(Cl)cc1`, the result in test [4] was inactive.
Take `CCC(C)(CC)c1cc(NC(=O)c2c(OC)cccc2OC)on1`: the compound was classed as inactive in test [1], in test [2], in test [4], in test [5] and in test [6].
For the compound `CCOP(=S)(OCC)SCSC(C)(C)C`, the outcome in test [4] and in test [5] was inactive.
For the compound `O=C(NC(=O)c1cc(F)c(F)cc1Cl)Nc1cc(F)ccc1N1CCC(C(=O)O)CC1`, in test [4], the outcome was inactive.
As for `Nn1cnnc1`, the outcome in test [4] and in test [5] was inactive.
As to `Cc1cccc(C)c1N`, the result in test [3], in test [4] and in test [5] was inactive.
With `c1ccc(-c2ccccc2)cc1`, the outcome in test [1], in test [2], in test [4], in test [5] and in test [6] was inactive.
In the case of `O=NN(c1ccccc1)c1ccccc1`, in test [4], the outcome was inactive.
For `CC(C)C(=O)OCC(C)(C)C(OC(=O)C(C)C)C(C)C` (stereo not drawn), the compound was classed as inactive in test [1], in test [2] and in test [6].

One may read the AC50 as the concentration giving half of the maximal activity seen.
